Bioassay records from PubChem BioAssay.
Shown are actives, neighbours in structure and some others; about 1.7% of the full set was active somewhere.
Fh CTSL1 inh: counter-screen for PFM18AAP inhibitors: inhibitors of F. hepatica cathepsin L1. recombinant F. hepatica cathepsin L1, Z-Leu-Arg-MCA fluorescence. inhibition, % at 5.96 µM. 300,000 tested, 0.49% active. AID 1906;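 active = inhibition above the mean of all tested compounds plus 3 SD, set per screening campaign, cut at about 17% in these data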;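 also: 0% = plate median of test compound wells and 100% = 1 µM Z-Phe-Ala-diazomethylketone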
HTR2A ag: activates the mouse 5-HT2A serotonin receptor | 360,000 tested, 0.66% active | activation, % at 7.6 µM | AID 624169 | CHO-K1 mHTR2A beta-arrestin complementation, luminescence; percent of 30 µM serotonin response;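 active = activation above a run cutoff, the mean activation of all tested compounds plus 3 SD, cut at about 14% in these data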;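 also: 0% = plate median of compound wells and 100% = 30 µM serotonin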
HDAC3 inhib: blocks human histone deacetylase 3 | O15379 | recombinant HDAC3, fluorogenic peptide/trypsin coupled, fluorescence | inhibition, % at 8.3 µM | 320,000 tested, 0.15% active | AID 2718; in the data active = inhibition above about 26%, passing the limit was not always enough; inconclusive = no clear call, values can overlap the other calls
LANA-H2A inh: blocks KSHV LANA binding to histone H2A/H2B. Q9QR71. cell-free LANA-H2A/H2B peptide, fluorescence polarization. inhibition, % (concentration not given with the values). 320,000 tested, 0.6% active; in the data active = inhibition mostly above about 10%, no sharp cut-off; inactive = mostly below about 6.7%
* marks the source's active call; other numbers are inactive results; ? = inconclusive; · = no result given.

SMILES	Fh CTSL1 inh	HTR2A ag	HDAC3 inhib	LANA-H2A inh
CC(C)(C)c1nc2ccc(NS(=O)(=O)c3ccc(F)c(F)c3F)cc2[nH]1	1	3	0	2
Nc1nccc(SCc2ccc(Cl)cc2Cl)n1	·	-4	·	·
COC(=O)C1=C(C)OC(N)=C(C#N)C1c1cccnc1 (configuration not stated)	-2	-1	2	-1
O=C1c2cc(F)ccc2-n2c1nc1ccccc1c2=O	17*	-3	2	-1
CCc1c(C)c2ccc(OCC(=O)NCC3CCC(C(=O)O)CC3)cc2oc1=O (configuration not stated)	-2	3	-51	-5
COc1cc(OC)c(C2CC(=O)N3CN(C)CSC3=C2C#N)cc1OC (configuration not stated)	1	-1	31*	0
CN(C)C(CNC(=O)c1ccc(C2SCCS2)cc1)c1ccccc1 (configuration not stated)	3	-15	54*	-9
Oc1ccc(N=Cc2ccc(O)c(O)c2)cc1	46*	-5	2	-2
CCOC(=O)C1(Nc2nccs2)Sc2ccccc2NC1=O (configuration not stated)	33*	3	0	2
O=C(CCSc1ccc(Cl)cc1)c1ccco1	20*	1	-1	-1
O=C(Oc1ccc(-c2nnco2)cc1)c1ccco1	-6	2	63*	0
CC1=CC2=NC(=O)CC(C)(C(=O)N(CC(=O)NC3CCCC3)c3ccccc3C)N2C=C1 (configuration not stated)	-1	1	-67	11*
Cc1cc(C)n(C(=O)CNC(=O)/C=C/c2ccccc2)n1	-15	-1	-5	8
Cc1cc(NC(=O)COC(=O)C2CCN(C(=O)c3ccc(Cl)cc3)CC2)no1	-3	5	0	-2
COC(=O)c1cc(C(=O)Nc2cc(C)ccn2)cc([N+](=O)[O-])c1	3	15*	-4	-2
Cc1cccc(C)c1OCc1nnc(SCC(=O)NCc2ccccc2)o1	21*	1	-1	1
CCOc1ccc(CCNC(=O)COC(=O)c2nn(C)c(=O)c3ccccc23)cc1OCC	-2	4	7	12*
CCOC(=O)C1=C(C)C(c2ccc(OC)cc2)NC(=O)N1 (configuration not stated)	3	1	-6	-1
COc1cccc(OC)c1C(=O)OCC(=O)NCCNC(=O)COC(=O)c1c(OC)cccc1OC	·	1	·	·
CCOc1cc(N2CCOCC2)c(OCC)cc1NC(=O)CSc1nc(N)cc(=O)[nH]1	·	-6	2	6
Cc1nn(C)c(Oc2ccccc2)c1CCNC(=O)CCl	28*	-7	2	-3
O=C(c1ccccc1)c1ccc2c(c1)OCCOCCOCCOCCO2	2	0	-3	2
CCOC(=O)C1=C[C@@H](C(C)C)N(S(=O)(=O)c2ccc(C)cc2)[C@H]1c1ccccc1F	·	-3	·	·
CCCn1c(N)c(Sc2ccccc2)c(=O)n(CCC)c1=O	-2	18*	·	·
COc1cc(CN2CCC(Cc3ccccc3)CC2)cc([N+](=O)[O-])c1O	5	-3	-2	20*
SMILES	Fh CTSL1 inh	HTR2A ag	HDAC3 inhib	LANA-H2A inh
CC1(c2ccccc2)CC(C)(C)N2C(=O)C3(C(C#N)=C(N)Oc4cc(O)ccc43)c3cccc1c32 (configuration not stated)	-6	34*	11	-2
Cc1ccc(NC(=S)N2CCC(c3ccc(C)cc3)C2)cc1 (configuration not stated)	54*	-1	7	3
CN1CCN(C(=O)C2=C[C@@H](c3ccccc3)C[C@@H](OCc3ccc(CO)cc3)O2)CC1	0	4	-1	6
Cc1ccc(S(=O)(=O)n2ccc(OC(=O)c3cccs3)n2)cc1	-12	-1	90*	4
COc1cc(N)c(Cl)cc1C(=O)OCC(=O)Nc1cccnc1Cl	1	-5	0	-7
Cc1[nH]c2ccccc2c1C(=O)C(=O)NCCCc1ccccc1	4	-5	1	4
Cc1ccc(C(=O)NC(=C(Cl)Cl)S(=O)(=O)c2ccccc2)cc1	12	-8	-9	14*
c1coc(-c2nnc(-c3ccco3)nn2)c1	23*	2	11	4
Cc1cc(C)cc(NS(=O)(=O)c2ccc3c(c2)C(C)(C)C(=O)N3C)c1	3	6	4	11*
